From PubChem BioAssay (NCI)
Compounds without any hit were thinned out: in the full panel of roughly 79,000, 15% have a hit. Calls of active or inactive are those of the source. Rule as the data show it: active = growth inhibition above about 70%; inactive = the rest. Where a SMILES comes first, the peptide text is derived from it. The star is where a group is joined. Boc = CC(C)(C)OC(=O)*

Assays:
[1] = NCI Yeast Anticancer Drug Screen. Data for the rad50 strain (AID 155);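 also: 0% = growth of vehicle-only cultures of the same strain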; details: S. cerevisiae rad50 strain growth inhibition; at 50.0 µM; active compounds read high
In short: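 Growth of the mutant yeast was measured after compound exposure and referenced to vehicle-treated cultures.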

[2] = NCI Yeast Anticancer Drug Screen. Data for the mec2-1 strain (AID 157); details: S. cerevisiae mec2-1 strain, at 50.0 µM, active compounds read high
In short: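 Each compound was tested on mec2-1 yeast, a strain altered in DNA damage repair or cell cycle control. Growth inhibition is reported relative to vehicle.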

[3] = NCI Yeast Anticancer Drug Screen. Data for the sgs1 mgt1 strain (AID 161);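 also: 0% = growth of cultures given vehicle only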; details: S. cerevisiae sgs1 mgt1 strain, at 50.0 µM, active compounds read high
In short: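 Mutant yeast exposed to compound; growth scored against vehicle-only wells.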

[4] = NCI Yeast Anticancer Drug Screen. Data for the cln2 rad14 strain (AID 165);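 also: 0% = growth equal to vehicle treated cultures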; details: S. cerevisiae cln2 rad14 strain, at 50.0 µM, active compounds read high
In short: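 Test compounds were added to cln2 rad14 yeast cultures; inhibition of growth was then determined by comparison with vehicle treatment.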

[5] = NCI Yeast Anticancer Drug Screen. Data for the bub3 strain (AID 167); details: S. cerevisiae bub3 mutant strain, at 50.0 µM, active compounds read high
In short: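 Whole-cell yeast assay. The mutant strain was incubated with compounds, and growth inhibition was determined by comparison with vehicle-treated cells.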

[6] = NCI Yeast Anticancer Drug Screen. Data for the mlh1 rad18 strain (AID 175); details: S. cerevisiae mlh1 rad18 strain growth inhibition; at 50.0 µM; active compounds read high
In short: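 Inhibition values reflect reduced growth of mutant yeast versus vehicle-treated controls following compound exposure; the mutations affect DNA damage repair.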

Measured: growth inhibition

Cc1ccc(S(=O)(=O)c2ccc(O)c(C)c2)c(O)c1 (tested in a mixture with another compound)
inactive: [1] 36.6% | [2] 22.9% | [3] 35.3% | [4] 45.6% | [5] 33.4% | [6] 50.2%

CCOC(=O)c1nc(-c2ccccc2)c(-c2ccccc2)c(-c2ccccc2)c1C
inactive: [1] -24.6% | [2] -2.55% | [3] 10.2% | [4] -36.9% | [5] -0.6% | [6] -4.85%

CCSC(COC(C)=O)(SCC)C(OC(C)=O)C(OC(C)=O)C(COC(C)=O)OC(C)=O (configuration not stated)
inactive: [1] 10.9% | [2] 6.55% | [3] -9% | [4] -6.3% | [5] -2.6% | [6] 14.4%

COc1ccc(C2ON(c3ccccn3)CC=C2C)cc1 (configuration not stated)
inactive: [1] 12.4% | [2] -9.25% | [3] 12.6% | [4] 12.2% | [5] -2.45% | [6] 6.55%

CCCCS(=O)(=O)Nc1cccc(C(=O)O)c1
inactive: [1] 2.85% | [2] -9.1% | [3] 20.9% | [4] -17.4% | [5] 39.8% | [6] -7.15%

NC(N)=Nc1nc2ccc(Cl)cc2[nH]1
inactive: [1] 29.2% | [2] 1% | [3] 22.8% | [4] -4.3% | [5] -11.9% | [6] 11%

O=[N+]([O-])c1cccc(N=C(c2ccccc2)N(O)c2ccccc2)c1
inactive: [1] 1.8% | [2] -19.2% | [3] 0.85% | [4] 31.9% | [5] 10.9% | [6] 15.8%

O=C1c2cc([N+](=O)[O-])ccc2-c2c(S)cccc21
inactive: [1] 2.25% | [2] 5.25% | [3] -10.2% | [4] -4.7% | [5] 25.8% | [6] -16.3%

CC(C)(C)OC(=O)NC(Cc1ccc(O)cc1)C(=O)N1CCCC1C(=O)O (stereo not drawn) (Boc-Tyr-Pro-OH; configuration not given here)
inactive: [1] -13% | [2] -11.3% | [3] -20.9% | [4] -10.2% | [5] -22.9% | [6] -23.1%

COc1ccc(CNc2cnc3ccc(N)cc3n2)cc1OC
inactive: [1] -36.9% | [2] -55.1% | [3] -40.2% | [4] 5.55% | [5] -25% | [6] -30.9%

CC(=O)c1cccc(NC(=O)Oc2ccc(F)cc2Cl)c1
inactive: [1] -2.3% | [2] 29.1% | [3] 18.8% | [4] -13.6% | [5] 12.9% | [6] -1.8%

CCC(=O)Oc1c2ccsc2c(OC(=O)CC)c2ccsc12
inactive: [1] 29.1% | [2] 6.6% | [3] 32.1% | [4] -3.2% | [5] 29.4% | [6] 13.7%

O=C(NC1=C(Cl)C(=O)c2ccccc2C1=O)C(=O)c1c(O)c2ccccc2oc1=O
active: [1] 83.5% | [2] 85.8% | [3] 87.8% | [4] 84.2% | [5] 84.6% | [6] 91.3%

CCCCC/C(=N\NC(N)=O)C1=CCCCC1
inactive: [1] 13.1% | [2] 7.6% | [3] -9.6% | [4] -19.9% | [5] -25.4% | [6] 18.4%

CCCCOC(=O)NCNC(=O)OCCCC
inactive: [1] 23.2% | [2] -7.1% | [3] -2.1% | [4] -15% | [5] 1.6% | [6] 14.9%

COC(=O)CNc1cccc([N+](=O)[O-])c1
inactive: [1] -3.45% | [2] 5.15% | [3] -3.65% | [4] -14.7% | [5] -11.3% | [6] -19.2%

CCOC(=O)C1(Cc2ccccc2)Cc2ccccc2C1=O (configuration not stated)
active: [3] 79% | [5] 73.7%
inactive: [1] 7.75% | [2] 29.9% | [4] 62.1% | [6] 63.5%

c1ccc2c(c1)C(=NOc1nc3ccccc3c3ccccc13)c1ccccc1-2
inactive: [1] -4.85% | [2] 10.6% | [3] 8.75% | [4] 3.65% | [5] 7.95% | [6] 12%

Cc1ccc2c(c1)C(C1=CCCc3ccc(C)cc31)=CCC2
inactive: [1] 10.2% | [2] -16.5% | [3] 9.05% | [4] 10.3% | [5] 8.2% | [6] 13.8%

O=C(NCCN1CCNCC1)c1ccc(Cl)cc1
inactive: [1] 26.9% | [2] 40% | [3] 30.8% | [4] 63% | [5] 33.6% | [6] 40.2%

O=C(Nc1ccc(Br)cc1C(F)(F)F)C(F)(F)F
inactive: [1] 6% | [2] -5.7% | [3] -2.15% | [4] -28.9% | [5] 1.9% | [6] -16.2%

NCCCn1cnc2c(N)ncnc21
inactive: [1] 8.95% | [2] -1.55% | [3] -4.55% | [4] -18.6% | [5] -16.4% | [6] 0.65%

O=C(Cc1cc[n+]([O-])cc1)C(=O)Nc1cc(Cl)c(Cl)cc1Cl
inactive: [1] -27.4% | [2] -11.9% | [3] -21.5% | [4] -17.1% | [5] -17.8% | [6] -20.1%

C/C(=N\O)c1sc(-n2nc(-c3ccccc3)cc2-c2ccccc2)nc1C
inactive: [1] 13.7% | [2] 4.2% | [3] 37.6% | [4] 25.4% | [5] 30.6% | [6] 19.3%

COC(=O)c1c(O)ccc(O)c1C(=O)OC
inactive: [1] -15.7% | [2] -18.4% | [3] -13.6% | [4] -16.6% | [5] -6.4% | [6] -21.6%

CCN(CC)C(COC(=O)Nc1ccccc1)COC(=O)Nc1ccccc1
inactive: [1] 1.85% | [2] -2.3% | [3] 0.6% | [4] -13.8% | [5] -18.9% | [6] 3.05%

CNC(=O)C(c1ccccc1)C(F)(F)F (configuration not stated)
inactive: [1] 8.1% | [2] 3.9% | [3] -6.7% | [4] -12.4% | [5] 10.3% | [6] 4.3%

CC(F)(F)C(F)(F)C(=O)CC(=O)C(F)(F)F.CC(F)(F)C(F)(F)C(=O)CC(=O)C(F)(F)F.[Cu]
inactive: [1] -9.15% | [2] -20.4% | [3] -9.75% | [4] -72% | [5] 1.95% | [6] -43.6%

O=C(O)/C(=C\c1ccccc1[N+](=O)[O-])c1ccc(C(F)(F)F)cc1
inactive: [1] 4% | [2] -15.9% | [3] 1.95% | [4] 7.1% | [5] 10.7% | [6] -18.9%

C=CCOC(=O)Nc1cc(Cl)ccc1C
inactive: [1] 3.9% | [2] 1.2% | [3] -8.5% | [4] -9.25% | [5] -1.55% | [6] -9.8%

COc1ccc2nc3cc([N+](=O)[O-])ccc3c(Nc3ccc(S(=O)(=O)NC(C)=O)cc3)c2c1
active: [1] 76.3% | [6] 75.2%
inactive: [2] 36.4% | [3] 67.8% | [4] 36% | [5] 64.5%

CC(C)N(Cc1ccccc1)C(=O)Nc1ccc(Cc2ccc(NC(=O)N(Cc3ccccc3)C(C)C)cc2)cc1
inactive: [1] -0.7% | [2] -12.3% | [3] 0.35% | [4] 18.4% | [5] -10.1% | [6] -8.3%

C[N+](C)(C)CCCSc1nc2ccccc2[nH]1
inactive: [1] 9.6% | [2] -7.15% | [3] -52% | [4] -30.9% | [5] -24.4% | [6] -15.5%

On1c(-c2ccccc2)c(-c2c(-c3ccccc3)n(O)c3ccccc23)c2ccccc21
inactive: [1] 0% | [2] 6.45% | [3] -4.9% | [4] -24.2% | [5] -7.6% | [6] 15.8%

C[n+]1cc(-c2ccccc2)cc(-c2ccccc2)c1
inactive: [1] 0.85% | [2] -3.35% | [3] -1.55% | [4] -29.8% | [5] -3.45% | [6] 6.85%

COc1nc2[nH]c(C)cc(=O)c2c2ccccc12
inactive: [1] 16.4% | [2] 14.8% | [3] 1.45% | [4] -26.8% | [5] -7% | [6] 2.8%

OCC1NCCCC1O (configuration not stated)
inactive: [1] -17.5% | [2] -25.6% | [3] -22.9% | [4] -8.55% | [5] -18.1% | [6] -10%

COc1cccc(N2C(=O)CC(=P(c3ccccc3)(c3ccccc3)c3ccccc3)C2=O)c1
inactive: [1] 40% | [2] 20.6% | [3] 23.9% | [4] -21.7% | [5] -7.9% | [6] 13.4%

CCOC(=O)CC(c1ccc2c(c1)OCO2)c1cc(OC)c(OC)c(OC)c1 (configuration not stated)
inactive: [1] -7.65% | [2] 24.9% | [3] -3% | [4] 0.45% | [5] 29.1% | [6] 3.2%

CC(C)(C)OC(=O)NO
inactive: [1] -0.6% | [2] 2.9% | [3] 0% | [4] 1.75% | [5] 5.05% | [6] 4.7%

CCCCC(N)=O
inactive: [1] -21.9% | [2] -9.05% | [3] 9.8% | [4] 5.7% | [5] -5.2% | [6] 4.3%

Cc1ccc(-c2nc3ccccc3cc2N)cc1
inactive: [1] 5.85% | [2] 7.65% | [3] -0.45% | [4] -14% | [5] 3.15% | [6] -4.4%
